# Shown are actives, neighbours in structure and some others; about 28% of the full set was active somewhere.
# CD11b adhes inh = blocks human CD11b/CD18 adhesion to fibrinogen. K562 CD11b/CD18 adhesion to fibrinogen, ATPlite luminescence; Mn2+ added to activate the integrin. inhibition, % at 10 µM. actives 0.54% (n = 93,000). AID 1497;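 active = primary inhibition of 50% or more at 10 µM, then 40% or more on retest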
# CYP2C19 inhib = blocks human cytochrome P450 2C19 | actives 21% (n = 96,000) | inhibition, % at 5 µM | CYP2C19 Supersomes, luciferin-H EGE luminescence, 30 min | P33261;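 active = CYP2C19 inhibition above a set limit at 5 µM in the primary screen, cut at about 50% in these data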;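 also: plate controls were negative control wells for no effect and 2.5 mM tranylcypromine positive control for full effect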
# CYP2C19 activ = cytochrome P450 2C19 (human) activation. P33261. recombinant CYP2C19, luciferin-H EGE luminescence; stronger effect = higher value; 0 = fully inhibited enzyme, 1 = untreated enzyme. activation factor at 5 µM. 96,000 tested, under 10 active;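 active = activation factor of at least 2 at 5 µM in the primary screen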;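 also: 0 = wells with 2.5 mM tranylcypromine and 1 = vehicle-only wells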
# CYP2C9 inh = human CYP2C9 inhibition | inhibition, % at 5 µM | actives 20% (n = 96,000) | P11712 | CYP2C9 Supersomes, luciferin-H conversion, luminescence;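 active = blocking of liver enzyme CYP2C9 beyond about 50% at 5 µM, limit read from the data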
# CYP2C9 act = activators of human CYP2C9. P11712. recombinant CYP2C9, luciferin-H conversion, luminescence; stronger effect = higher value; factor 1 = untreated enzyme, 0 = blocked. activation factor at 5 µM. actives 1.4% (n = 96,000);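 active = activation factor of 2 or more for CYP2C9 at a 5 µM dose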;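 also: 0 = sulfaphenazole-blocked wells and 1 = vehicle-only wells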
# Mac1 fbg enh = CD11b/CD18-fibrinogen binding enhancement; activation, % at 10 µM; actives 0.07% (n = 93,000); K562 CD11b/CD18 adhesion to fibrinogen, ATPlite luminescence;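 active = 10 µM primary screen giving 50% or more activity, confirmed by 40% or more on retest at that dose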
# * marks the source's active call; other numbers are inactive results; · = no result shown.
SMILES,CD11b adhes inh,CYP2C19 inhib,CYP2C19 activ,CYP2C9 inh,CYP2C9 act,Mac1 fbg enh
N#Cc1ccc(NC(=O)Nc2ccc(Cl)cc2)cc1,96.7,15.7,0.8,7.3,0.9,-6.2
COc1cccc(-c2ccc(C#N)c(SCC(=O)NCCc3cccc(Cl)c3)n2)c1,·,82.5*,0.2,64.0*,0.4,·
O=C1C2C3c4ccccc4C(c4ccccc43)[C@@H]2C(=O)N1c1cccnc1 (stereo partly specified),-5.9,·,·,·,·,-2.3
COC(=O)Cn1nnc(-c2cccc(OC)c2)n1,-11.9,9.8,0.9,7.8,0.9,-5.1
Cc1cccc(C(C)Nc2ccc([N+](=O)[O-])cn2)c1 (stereo unspecified),·,48.8,0.5,74.8*,0.3,·
COc1ccc(NC(=O)CSc2nnc(Cc3cccn3C)n2CCc2ccccc2)c(OC)c1,·,74.8*,0.3,46.9,0.5,·
Cn1nc(CC(=O)Nc2ccc3c(c2)OCCO3)c2ccccc2c1=O,95.7*,-7.6,1.1,-24.8,1.2,-11.5
Cc1ccc(NC(=O)CCn2c(=O)oc3ccccc32)c(C)c1,12.6,28.7,0.7,4.8,1,-3.2
COc1ccccc1C(OC(=O)c1cccs1)C(=O)NCc1ccco1 (stereo unspecified),-10.0,58.4*,0.4,40.1,0.6,0.4
CCOc1ccc(S(=O)(=O)N2c3ccccc3CC2C)cc1 (stereo unspecified),22.2,52.3*,0.5,93.9*,0.1,0.0
O=C(COc1ncnc2scc(-c3ccc(Cl)cc3)c12)NCc1ccco1,-11.9,25.7,0.7,15.9,0.8,3.1
CC(=O)NC1CC(C)(C)N(OC(C)=O)C(C)(C)C1,-9.0,17.6,0.8,-3.1,1,-0.6
CCc1c(C)nc(SCC(=O)CC(=O)OC(C)C)c(C#N)c1C,-9.4,77.0*,0.2,35.7,0.6,-1.6
CCSCCOC(=O)C1=C(C)NC(=O)NC1c1ccccc1 (stereo unspecified),-0.2,32.4,0.7,4.5,1,6.3
O=C(Oc1ccc(-c2cn3c(n2)SCC3)cc1)c1ccccc1,10.1,-10.1,1.1,-10.0,1.1,-5.1
N#Cc1nc(-c2ccco2)oc1NCc1cccnc1,-1.2,37.3,0.6,14.7,0.9,-3.0
COc1cc(C)c(C(C)C)cc1S(=O)(=O)NCCCn1ccnc1,-3.4,99.9*,0,99.0*,0,0.0
CCOC(=O)N(C)OC(=O)Nc1ccc(Cl)c(Cl)c1,-5.9,17.1,0.8,17.8,0.8,-2.6
CCOC(=O)Cn1c(=O)c2c(nc3n2CCCCN3c2ccc(C)cc2)n(C)c1=O,-9.0,-2.1,1,2.1,1,-0.3
Cc1ccc2c(Cl)cc(Cl)c(OCC(=O)Nc3ccc(C)c(S(=O)(=O)N(C)C)c3)c2n1,-17.4,·,·,·,·,46.5
C[C@H](N)c1nnc(SCc2c(Cl)cccc2Cl)o1,7.4,98.8*,0,58.2*,0.4,2.2
O=C(NC(Cc1ccccc1)C(=O)O)/C(=C\c1ccc(F)cc1)NC(=O)c1ccccc1 (stereo unspecified),·,-1.4,1,7.7,0.9,·
COc1ccc(NC(=O)COC(=O)CC2CC3CCC2C3)c([N+](=O)[O-])c1 (stereo unspecified),9.9,·,·,·,·,2.0
CCOC(=O)c1ccccc1NC1CC(=O)N(c2ccccc2C)C1=O (stereo unspecified),-21.5,80.5*,0.2,75.8*,0.2,-0.1
CCSc1nnc(NC(=O)c2nc(-c3ccccc3)n(-c3ccccc3)n2)s1,-3.8,54.9*,0.5,92.3*,0.1,0.0
SMILES,CD11b adhes inh,CYP2C19 inhib,CYP2C19 activ,CYP2C9 inh,CYP2C9 act,Mac1 fbg enh
CN(C(=O)CSc1nc(N)nn1-c1ccccc1)c1ccccc1,-0.8,84.4*,0.2,33.0,0.7,0.0
CCOc1ccc2nc(NC(=O)CCC(=O)c3cccs3)sc2c1,0.4,2.6,1,1.5,1,0.2
COc1cccc(CSc2nc3ccccc3cc2C=O)c1,18.8,25.2,0.7,64.1*,0.4,-4.5
COc1ccc(CCNC(=O)NC(C(F)(F)F)C(F)(F)F)cc1OC,9.2,23.4,0.8,4.3,1,-0.3
CCOC(=O)c1cc(-c2ccccc2)sc1NC(=O)C(C)OC(=O)c1cccnc1OCC (stereo unspecified),1.8,·,·,·,·,1.7
CCN1C(=O)C(Cc2nc3ccccc3c(=O)n2C)c2ccccc21 (stereo unspecified),-10.9,56.9*,0.4,60.3*,0.4,-2.0
CN(C)/C=C/C(=O)c1ccc(Cl)cc1,·,18.4,0.8,0.4,1,·
